The text below walks through data of PubChem BioAssay.

What is called inhibition is the change of the read-out against control, counted positive when it falls.

The structures appear in SMILES notation. Some of the results follow. Unmarked numbers belong to inactive results. Calls of active or inactive are those of the source. Cut-off read from the data, not from the text of the source, unless noted: active = inhibition above about 19%; inactive = the rest.

The test system of one assay is T-cell receptor (TCR)-CD3 interaction, human. Kind of assay: blockers of TCR binding to CD3 – biochemical, fluorescence, TAMRA-labeled TCR probe, confirmation (AID 652036). Particulars: TAMRA-labeled TCR probe fluorescence binding assay; at 9.4 µM; stronger effect = higher value.
In the case of `O=C(N/N=C/c1ccco1)c1ccc(C(=O)N/N=C/c2ccco2)o1`, the inhibition was 28.2% (active).

As to `CCN(C(=O)Nc1cccc2ccccc12)c1ccccc1`, the inhibition was 3.23%.

Consider `O=C1C(Cc2ccc(O)cc2)NC(=S)N1Cc1ccccc1` (stereo unspecified), for which the inhibition was -0.37%.

On to `COc1ccc(-c2c(-c3cc(OC)cc(OC)c3)n(C)c3ccc(-c4ccn[nH]4)cc23)cc1`, for which the inhibition is -1.35%.

`COc1ccc(C(=O)NNc2cc(C)nc(NNC(=O)c3ccc(OC)cc3)n2)cc1`: the inhibition was 5.09%.

Take `COCCCNC(=S)NNC(=O)C(O)(c1ccccc1)c1ccccc1`: the inhibition is 16.3%.

On to `O=C(N/N=C/c1cc([N+](=O)[O-])ccc1O)/C(=C\c1cccs1)NC(=O)c1ccccc1`, for which the inhibition was 35% (active).

`Cc1cc2nc3c(=O)[nH]c(=O)nc-3n(C[C@H](O)[C@H](O)[C@H](O)CO)c2cc1C`: the inhibition is 33.3% (active).

Take `CNC(=S)NNC(=O)c1cccn(Cc2ccccc2)c1=O`: the inhibition is 46.7% (active).

`O=c1c2ccccc2c(-c2ccccc2)nn1-c1ccccn1`: the inhibition was -0.97%.

Consider `Cc1ccc(C(=O)NCC(=O)O)cc1S(=O)(=O)N1CCCCC1`, for which the inhibition was 5.08%.

Regarding `C=CCn1c(=O)c(C(=O)Nc2ncccc2O)c(O)c2ccccc21`, the inhibition was 16.6%.

On to `COc1ccc(C(=O)NC(=S)NNC(=O)CCc2ccccc2)cc1`, for which the inhibition was 13%.

As for `Oc1ccc(N=Cc2c(O)ccc3ccccc23)cc1`, the inhibition was 4.09%.

Turning to `Cc1ncc(CO)c(/C=N/NC(=O)c2cccc(S(=O)(=O)N3CCCC3)c2)c1O`, the inhibition is 15.4%.

System in another assay: not listed separately
In words: VP16-driven transactivation reporter suppression – cell-based, luminescence, HEK293, counter-screen for COUP-TFII antagonist project (AID 687007; in the data active = inhibition above about 13%). To be noted: HEK293 Gal4-VP16 luciferase reporter, at 8.5 µM, stronger effect = higher value. A general note: Counterscreens check selectivity or assay interference.
For the compound `CN1OC[C@@H]2CN(S(=O)(=O)c3cccc(C(F)(F)F)c3)[C@H](c3ccc(-c4cc5ccccc5o4)cc3)C[C@@H]21`, the inhibition is -5.07%.

Consider `C[C@H]1CCC/C=C/C(=O)c2c(O)cc(O)cc2CC(=O)O1`, for which the inhibition was 49.3% (active).

Turning to `CC[C@@H](C)[C@H](NC(=O)CCc1c(C)c2cc3c4c(oc3c(C)c2oc1=O)CCCC4)C(=O)O`, the inhibition was 22.3% (active).

For the compound `COc1ccc(OC)c(NC(=O)c2cc(-c3cc(F)ccc3OCC3CCCO3)n[nH]2)c1` (stereo unspecified), the inhibition was 3.7%.

`O=C(c1c(F)cccc1F)N1CCN(S(=O)(=O)c2ccc3c(c2)OCCO3)CC1`: the inhibition is -10.6%.

Consider `Cc1ccc(-c2nc(CSCC(=O)NC3CCN(Cc4ccccc4)CC3)c(C)o2)cc1`, for which the inhibition was 0.41%.

Regarding `COc1ccc(/C=C2/SC(=O)N(CCCCCC(=O)Nc3ccccc3C(=O)O)C2=S)cc1`, the inhibition was 29.6% (active).

Consider `O=C1NC[C@@H](Cc2ccc(O)cc2)N(CCc2cccc(F)c2)C1=O`, for which the inhibition was 4.3%.

In the next assay the target is COUP transcription factor 2 (Homo sapiens) (UniProt P24468). Kind of assay: retest of COUP-TFII reporter suppressors – cell-based, luciferase reporter, HEK293, triplicate, confirmation (AID 687008;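 active = mean inhibition over three repeats above a set limit taken from the earlier primary screen, cut at about 38% in these data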;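 note: 100% = cells given the luciferase reporter alone without the COUP-TF2 vector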). Particulars: HEK293 NGFI-A luciferase reporter, luminescence; at 8.5 µM; stronger effect = higher value. (In general: In a reporter assay the amount or activity of a reporter protein is the signal.)
COUP transcription factor 2 (Homo sapiens), sequence (P24468 whole entry, looked up): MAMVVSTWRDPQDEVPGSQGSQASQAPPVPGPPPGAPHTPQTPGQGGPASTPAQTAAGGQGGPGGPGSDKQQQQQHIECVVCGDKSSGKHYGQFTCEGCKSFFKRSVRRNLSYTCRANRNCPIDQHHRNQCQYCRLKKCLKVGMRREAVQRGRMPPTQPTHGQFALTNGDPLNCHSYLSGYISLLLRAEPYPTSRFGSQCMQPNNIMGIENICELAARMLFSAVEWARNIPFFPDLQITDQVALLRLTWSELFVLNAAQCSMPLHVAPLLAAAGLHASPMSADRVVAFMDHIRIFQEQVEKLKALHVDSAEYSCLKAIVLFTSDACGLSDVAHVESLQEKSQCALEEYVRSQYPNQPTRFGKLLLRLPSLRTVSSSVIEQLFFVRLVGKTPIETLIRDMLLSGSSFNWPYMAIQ
For the compound `CN1OC[C@@H]2CN(S(=O)(=O)c3cccc(C(F)(F)F)c3)[C@H](c3ccc(-c4cc5ccccc5o4)cc3)C[C@@H]21`, the inhibition was 0.77%.

Take `C[C@H]1CCC/C=C/C(=O)c2c(O)cc(O)cc2CC(=O)O1`: the inhibition was -1.02%.

On to `CC[C@@H](C)[C@H](NC(=O)CCc1c(C)c2cc3c4c(oc3c(C)c2oc1=O)CCCC4)C(=O)O`, for which the inhibition is 24.8%.

For `COc1ccc(OC)c(NC(=O)c2cc(-c3cc(F)ccc3OCC3CCCO3)n[nH]2)c1` (stereo unspecified), the inhibition was -6.7%.

Consider `O=C(c1c(F)cccc1F)N1CCN(S(=O)(=O)c2ccc3c(c2)OCCO3)CC1`, for which the inhibition is 23.4%.

With `Cc1ccc(-c2nc(CSCC(=O)NC3CCN(Cc4ccccc4)CC3)c(C)o2)cc1`, the inhibition is 22.5%.

As for `COc1ccc(/C=C2/SC(=O)N(CCCCCC(=O)Nc3ccccc3C(=O)O)C2=S)cc1`, the inhibition was 17.7%.

As to `O=C1NC[C@@H](Cc2ccc(O)cc2)N(CCc2cccc(F)c2)C1=O`, the inhibition was 5.14%.
